# Tested on: THRa homodimer (NR concentration 90 nM)
# Test: PBM binding z-score (relative to random genomic background probes); higher = stronger binding; sequences stand for … in GC…GCGATTGACAGCGTAGAATGAAGG
# How it was run: (§1)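 Binding z-scores take random background probes as their reference. They come from custom Agilent 4×180K protein-binding microarrays incubated 1 h with ligand-free nuclear receptor dimers, with antibodies against each partner (one per run) detecting binding. Scanned fluorescence was regression-normalized.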
row,Sequence,PBM binding z-score
1,TGGAGTAGGTTACGGGGGCATTCAGGGATGAAGA,2.48
2,CGTCCAAGGTCAGAGAGGTCAGTGTATGCCGAGT,3
3,CCTACTGGGCCACGAAAGGTGATTGATTCAGTGA,-0.377
4,ATATGTAGGTTAGGGTCATTAAGAAAGTAGGGAA,2.76
5,ATATGTAGGTAAGGGTCATTCAGAAAGTAGGGAA,1.15
6,ATATGTAGGTTAGGGTAATTCAGAAAGTAGGGAA,1.34
7,AGTCCAAGTTCACTAGGTAACGTAAGATTCAGCT,0.381
8,TCTCGGAGGACACGAAAAGTCAGAGCTCGACATC,0.205
9,ATATGTAGGTTAGGGTTATTCAGAAAGTAGGGAA,1.52
10,CGAACTAGGTCACCAAGACAGTGAAGAGGTTGGA,1.28
11,CTATGTAAGTTAAGGGGGTCATTCAGTTTGAAAG,2.28
12,CAAACTAGGTCAAGGGGTCAAAGTCCGCTTCCCG,2.49
13,CGCACTAGGTCACCAGGACAGTGAAGAGGTTGGA,2.35
14,CGACCTAGGTCACCAGGACAGTGAAGAGGTTGGA,1.53
15,CAAACTAGGTCACGAAAGGTCAACGTCGAATGAC,2.98
16,TATACAGGATCAAAGGCCAGAGTACGAATGTCGA,-0.472
17,ATATGTAGGTTCCATCCGGGTCATTCAGGCTATG,2.32
18,CGAACTAGGTCACTAGGACAGTGAAGAGGTTGGA,0.967
19,CAAACTAGGTCACCGGGAGGTCAAAGTCCGCATG,4.06
20,GCTGCTAGGTCAGGTTGGTCAACTAACGGGTACG,0.472

row,Sequence,PBM binding z-score
1,CCGAGTAGGTTACGACGGGGCATTCAGTGCGAAT,-0.61
2,CCGAGTAGGTTACGAGGGGGCATTCGGTGCGAAT,0.298
3,CGAACAAGGTCAAAGGACAGTGAAAGGCGACGTA,1.54
4,ATATGTAGGTTAAGGTCATTCAGAAAGTAGGGAA,4.8
5,CTATGTAGGTTAAGGGGGTCACTCAGTTTGAAAG,2.06
6,CAAGCTAGGTCAAGAGGTCAAAGTCCGCTTCCCG,2.36
7,CGAACTAGGTCAAAGGACAGTAAAAGGCGACGTA,0.556
8,TCGAGTAGGTTCCGGGGGCATTCAGGGATGAAGA,1.08
9,TGAATGAGGTTTAAGATCAGGGAACGTGGCGTCG,-0.624
10,TCGAGTAGGTTACGGGGGCATTCAAGGATGAAGA,1.06
11,CGAACTGGGTCAAAGGACAGTGAAAGGCGACGTA,0.161
12,TCGAGTTGGTTACGGGGGCATTCAGGGATGAAGA,1.87
13,CGAACTAGGTCACAGGACAGTGAAAGGCGACGTA,0.815
14,CCGAGTGGGTTACGAGGGGGCATTCAGTGCGAAT,0.652
15,CAAACTAGGTCACCGGAAAGTCAAAGTCCGCATG,1.8
16,CTGAGTAGGTTACGAGGGGGCATTCAGTGCGAAT,0.778
17,CATACCGGGTCAGCTAGGCCAGAGTAGGGACGGC,0.906
18,AGATGTAGGTTAGGGTCATTCAGAAAGTAGGGAA,3.4
19,TCGAGTAGGTTACGGGTGCATTCAGGGATGAAGA,-0.191

# Tested on: VDR homodimer (NR concentration 270 nM)
# Test: as above
# How it was run: as §1
row,Sequence,PBM binding z-score
1,TGGAGTAGGTTACGGGGGCATTCAGGGATGAAGA,3.94
2,CGTCCAAGGTCAGAGAGGTCAGTGTATGCCGAGT,5.78
3,CCTACTGGGCCACGAAAGGTGATTGATTCAGTGA,-0.289
4,ATATGTAGGTTAGGGTCATTAAGAAAGTAGGGAA,3.54
5,ATATGTAGGTAAGGGTCATTCAGAAAGTAGGGAA,3.13
6,ATATGTAGGTTAGGGTAATTCAGAAAGTAGGGAA,1.11
7,AGTCCAAGTTCACTAGGTAACGTAAGATTCAGCT,4.4
8,TCTCGGAGGACACGAAAAGTCAGAGCTCGACATC,-0.252
9,ATATGTAGGTTAGGGTTATTCAGAAAGTAGGGAA,1.23
10,CGAACTAGGTCACCAAGACAGTGAAGAGGTTGGA,0.496
11,CTATGTAAGTTAAGGGGGTCATTCAGTTTGAAAG,5.94
12,CAAACTAGGTCAAGGGGTCAAAGTCCGCTTCCCG,4.55
13,CGCACTAGGTCACCAGGACAGTGAAGAGGTTGGA,1.14
14,CGACCTAGGTCACCAGGACAGTGAAGAGGTTGGA,0.503
15,CAAACTAGGTCACGAAAGGTCAACGTCGAATGAC,3.47
16,TATACAGGATCAAAGGCCAGAGTACGAATGTCGA,0.376
17,ATATGTAGGTTCCATCCGGGTCATTCAGGCTATG,2.91
18,CGAACTAGGTCACTAGGACAGTGAAGAGGTTGGA,0.00359
19,CAAACTAGGTCACCGGGAGGTCAAAGTCCGCATG,4.85
20,GCTGCTAGGTCAGGTTGGTCAACTAACGGGTACG,0.97

row,Sequence,PBM binding z-score
1,CCGAGTAGGTTACGACGGGGCATTCAGTGCGAAT,0.32
2,CCGAGTAGGTTACGAGGGGGCATTCGGTGCGAAT,3.61
3,CGAACAAGGTCAAAGGACAGTGAAAGGCGACGTA,2.26
4,ATATGTAGGTTAAGGTCATTCAGAAAGTAGGGAA,4.05
5,CTATGTAGGTTAAGGGGGTCACTCAGTTTGAAAG,5.29
6,CAAGCTAGGTCAAGAGGTCAAAGTCCGCTTCCCG,3.64
7,CGAACTAGGTCAAAGGACAGTAAAAGGCGACGTA,0.392
8,TCGAGTAGGTTCCGGGGGCATTCAGGGATGAAGA,3.01
9,TGAATGAGGTTTAAGATCAGGGAACGTGGCGTCG,-0.231
10,TCGAGTAGGTTACGGGGGCATTCAAGGATGAAGA,2.77
11,CGAACTGGGTCAAAGGACAGTGAAAGGCGACGTA,0.185
12,TCGAGTTGGTTACGGGGGCATTCAGGGATGAAGA,4.57
13,CGAACTAGGTCACAGGACAGTGAAAGGCGACGTA,0.381
14,CCGAGTGGGTTACGAGGGGGCATTCAGTGCGAAT,3.43
15,CAAACTAGGTCACCGGAAAGTCAAAGTCCGCATG,0.741
16,CTGAGTAGGTTACGAGGGGGCATTCAGTGCGAAT,3.31
17,CATACCGGGTCAGCTAGGCCAGAGTAGGGACGGC,0.395
18,AGATGTAGGTTAGGGTCATTCAGAAAGTAGGGAA,4.44
19,TCGAGTAGGTTACGGGTGCATTCAGGGATGAAGA,2.69

# — the supplement of paper PMC6555819
